Laboratory results taken from PubChem BioAssay (NCATS).
Inconclusive results are not listed. A number with no mark means an inactive call. The source made the active and inactive calls. Calls come from the whole dose curve; as a rule, active = well fitted inhibition curve with a large enough effect; inconclusive = small, poorly fitted or top-dose-only effect; inactive = flat fitted curve, though single readings scatter.

The compounds below were run on HEK293 (assay: Cytotoxic Profiling of Annotated Libraries Using Quantitative High-Throughput Screening (AID 1296008; note: nearly all actives have a fitted effect of over 60% in size)). Details: Five cell lines viability, CellTiter-Glo ATP luminescence, 48-72 h; max response: stronger effect = lower value.
Method in brief: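 Compounds were pin-transferred onto cells and incubated 48 or 72 hr at 37 degree Celsius, 95% humidity. CellTiter-Glo was added, plates sat 10 min at room temperature, then ATP-coupled luminescence was imaged as the viability read-out.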
% is set by controls: 0 for no effect and ±100 for the full control effect; potency is the fitted concentration of half-maximal effect.

| SMILES | Potency | max response [%] | outcome |
| --- | --- | --- | --- |
| COC1CC(OC2CCC3(C)C(CCC4C3CCC3(C)C(C5=CC(=O)OC5)C(OC(C)=O)CC43O)C2)OC(C)C1OC1OC(CO)C(O)C(O)C1O (stereo unspecified) | 1.22 µM (active) | – | – |
| CC1=C2C(=O)C3[C@@H](CC=C4C[C@@H](O)CC[C@@]43C)[C@@H]2CC[C@]12O[C@@H]1C[C@H](C)CN[C@H]1[C@H]2C (stereo partly specified) | – | -3.9 | – |
| C[C@H]1C(=O)O[C@H]2[C@H](O)[C@]34C5OC(=O)[C@]3(O[C@@H]3OC(=O)[C@H](O)C34[C@H](C(C)(C)C)[C@H]5O)C12O (stereo partly specified) | – | -8.69 | – |
| COc1cc2c(cc1OC)[C@@]13CCN4CC5=CCO[C@H]6CC(=O)N2[C@H]1[C@H]6[C@H]5C[C@H]43 | – | -25.1 | – |
| COc1ccccc1CN[C@H]1C2CCN(CC2)[C@H]1C(c1ccccc1)c1ccccc1 | – | -17 | – |
| Cc1cccc(NC(=O)N[C@@H]2N=C(c3ccccc3)c3ccccc3N(C)C2=O)c1 | – | -5.08 | – |
| COC1CC(=O)C23C(=O)NC(CC(C)C)C2C(C)=C(C)C(OO)C3/C=C(\C)CCC(O)C1O (stereo unspecified) | – | 3.17 | – |
| OC1(c2ccc(Cl)cc2)c2ccccc2C2=NCCN21 (stereo unspecified) | – | -19.8 | – |
| C[C@@](O)(COc1ccc(C#N)cc1)C(=O)Nc1ccc(C#N)c(C(F)(F)F)c1 | 14.6 µM (active) | – | – |
| CC(=O)O[C@H]1C[C@@H](OC(C)=O)C(C)(C)C2C[C@@H](O)[C@]3(C)C(CC[C@@]4(C)[C@H](C5=CC(=O)OC5O)C[C@H]5O[C@]543)[C@]21C (stereo partly specified) | – | – | inactive |
| CC(C)[C@@H](CN1CC[C@@](C)(c2cccc(O)c2)[C@@H](C)C1)NC(=O)[C@H]1Cc2ccc(O)cc2CN1 | – | -18.6 | – |
| CC(C)C1(OO)C=C2C(=O)CC3C(C)(C(=O)O)CCCC3(C)C2CC1 (stereo unspecified) | – | 2.31 | – |
| C[C@H]1O[C@@H](O[C@H]2C[C@@H](O)[C@]3(CO)C4C(CC[C@]3(O)C2)[C@@]2(O)CC[C@H](C3=CC(=O)OC3)[C@@]2(C)C[C@H]4O)[C@@H](O)[C@@H](O)[C@H]1O (stereo partly specified) | 0.343 µM (active) | – | – |
| COC(=O)C1(C)CCC(O)C2(C)c3cc(O)c(C(C)C)cc3C(O)C(OC(C)=O)C12 (stereo unspecified) | – | 3.05 | – |
| CCc1[nH]c2ccc(OC)cc2c1CCN(C)C | – | -15.9 | – |
| CC12CCC3C(CCC4(O)CC(O)CCC34C=O)C1(O)CCC2C1=CC(=O)OC1 (stereo unspecified) | 1.03 µM (active) | – | – |
